Measurements taken from PubChem BioAssay (Tox21).
Records with an inconclusive call do not appear. Active and inactive are the calls of the source. Unless noted, calls come from the whole dose curve; as a rule, active = well fitted curve in the direction sought with a large enough effect in the repeat runs; inconclusive = weak or mixed curves; inactive = no such curve, though single readings can be large; an effect the other way counts as inactive or inconclusive.

How the values were obtained:
[1] = qHTS assay to identify small molecule antagonists of the thyroid receptor (TR) signaling pathway - cell viability counter screen (AID 743064); note: nearly all actives have a fitted effect of over 50% in size
Outline: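 GH3.TRE-Luc rat pituitary cells dosed after 4 hr plating, co-stimulated with T3 at 1 nM final, incubated 23.5 h at 37 C. Viability measured in the same wells by CellTiter-Fluor fluorescence after 30 min further at 37 C.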

[2] = qHTS assay to identify small molecule antagonists of the thyroid receptor (TR) signaling pathway (AID 743065); note: series mostly up to about 70 µM; nearly all actives have a fitted effect of over 55% in size
Outline: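 Antagonism measured as loss of luciferase signal in GH3 cells stably carrying a TRE-luciferase reporter, co-treated with compound and T3 (1 nM final) for 23.5 h at 37 C. Viability was read in the same well by CellTiter-Fluor.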

[3] = tested on: thyroid hormone receptor (rat, GH3 cells); assay: qHTS assay to identify small molecule agonists of the thyroid receptor (TR) signaling pathway (AID 743066; calls by dose curve)
[4] = target: Estrogen receptor (Homo sapiens) (UniProt P03372); assay: qHTS assay to identify small molecule antagonists of the estrogen receptor alpha (ER-alpha) signaling pathway (AID 743069; active = well fitted curve in the direction sought with a large enough effect in the signal ratio in the repeat runs, not every such curve was filed as active; the % refers to the signal ratio)
Outline: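 Fluorescence intensity from a beta-lactamase FRET substrate served as the read-out. Cells: HEK293 with stably integrated ER-alpha-UAS-bla reporter. Agonist 17beta-estradiol was co-added with compounds; incubation 18 hr at 37C, substrate 2 hr at room temperature.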

[5] = qHTS assay to identify small molecule antagonists of the estrogen receptor alpha (ER-alpha) signaling pathway - cell viability counter screen (AID 743074; calls by dose curve; note: nearly all actives have a fitted effect of over 45% in size)
[6] = target: Estrogen receptor (Homo sapiens) (UniProt P03372); assay: qHTS assay to identify small molecule agonists of the estrogen receptor alpha (ER-alpha) signaling pathway (AID 743075; calls by dose curve)
[7] = target: Estrogen receptor (Homo sapiens) (UniProt P03372); assay: qHTS assay to identify small molecule agonists of the estrogen receptor alpha (ER-alpha) signaling pathway using the BG1 cell line (AID 743079); note: nearly all actives have a fitted effect of over 20% in size
[8] = qHTS assay to identify small molecule antagonists of the estrogen receptor alpha (ER-alpha) signaling pathway using the BG1 cell line (AID 743080; calls by dose curve;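 note: BG1 cells stimulated with 17beta-estradiol alongside compound; series mostly up to about 70 µM; nearly all actives have a fitted effect of over 25% in size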)
Outline: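 Seeding, 24 h rest, compound transfer from DMSO, 17beta-estradiol addition, 21.5 h incubation, CellTiter-Fluor (30 min, 37 C), then ONE-Glo (30 min, room temperature): this sequence was run on BG1-Luc-4E2 reporter cells.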

[9] = qHTS assay to identify small molecule antagonists of the estrogen receptor alpha (ER-alpha) signaling pathway using the BG1 cell line - cell viability counter screen (AID 743081);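 note: compound given together with 17beta-estradiol as the ER stimulus; series mostly up to about 70 µM; nearly all actives have a fitted effect of over 45% in size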
[10] = target: Aromatase (Homo sapiens) (UniProt P11511); assay: qHTS assay to identify aromatase inhibitors (AID 743083); note: series mostly up to about 70 µM; nearly all actives have a fitted effect of over 55% in size
[11] = qHTS assay to identify aromatase inhibitors - cell viability counter screen (AID 743084);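 note: cells stimulated with testosterone during compound exposure; nearly all actives have a fitted effect of over 55% in size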
[12] = target: Aryl hydrocarbon receptor (Homo sapiens) (UniProt P35869); assay: qHTS assay to identify small molecule that activate the aryl hydrocarbon receptor (AhR) signaling pathway (AID 743085);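 note: HG2L7.5c1 human HepG2 liver cells with stably integrated DRE-driven firefly reporter; series mostly up to about 70 µM; nearly all actives have a fitted effect of over 15% in size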
Outline: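 HepG2 cells stably carrying a 20-DRE firefly luciferase reporter (HG2L7.5c1) treated with compound for 24 hr at 37C. Luciferase read by ONE-Glo luminescence, with CellTiter-Fluor viability read first.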

[13] = qHTS assay to identify small molecule that activate the aryl hydrocarbon receptor (AhR) signaling pathway - cell viability counter screen (AID 743086);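 note: HepG2 liver cells carrying the AhR DRE luciferase reporter; series mostly up to about 70 µM; nearly all actives have a fitted effect of over 45% in size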
Outline: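 Cytotoxicity counter screen: CellTiter-Fluor signal (30 min, 37 C) in 4000 HepG2 cells/well carrying the DRE-luciferase reporter, following 24 h compound exposure at 37 C.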

[14] = target: Peroxisome proliferator-activated receptor gamma (Homo sapiens) (UniProt P37231); assay: qHTS assay to identify small molecule agonists of the peroxisome proliferator-activated receptor gamma (PPARg) signaling pathway (AID 743094; active = well fitted activation curve with a large enough effect in the signal ratio in the repeat runs, not every such curve was filed as active; the % refers to the signal ratio)
Outline: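 Agonist activity was taken from a beta-lactamase reporter (FRET substrate, 1 h at room temperature) in HEK293H cells carrying a PPARg UAS-bla construct. Compounds in DMSO were incubated 17 h at 37C after a 5 h cell pre-incubation.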

[15] = target: Peroxisome proliferator-activated receptor gamma (Homo sapiens) (UniProt P37231); assay: qHTS assay to identify small molecule antagonists of the peroxisome proliferator-activated receptor gamma (PPARg) signaling pathway (AID 743191; calls by dose curve; note: series mostly up to about 63 µM; nearly all actives have a fitted effect of over 30% in size)
Outline: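 Beta-lactamase reporter under UAS control in HEK293H PPARg-bla cells; compound treatment 17 h at 37C. Read-out: fluorescence intensity after 1 h room-temperature incubation with LiveBLAzer B/G FRET substrate.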

[16] = qHTS assay to identify small molecule antagonists of the peroxisome proliferator-activated receptor gamma (PPARg) signaling pathway - cell viability counter screen (AID 743194); note: nearly all actives have a fitted effect of over 55% in size
Outline: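 Viability was measured as CellTiter-Glo luminescence in GeneBLAzer PPARg UAS-bla HEK293H cells. These cells had been exposed 17 h at 37 C to compounds together with rosiglitazone at 50 nM final, with the beta-lactamase readout taken in the same wells.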

[17] = qHTS assay for small molecule agonists of the antioxidant response element (ARE) signaling pathway - cell viability counter screen (AID 743203; calls by dose curve; note: nearly all actives have a fitted effect of over 55% in size)
Outline: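 Viability counter screen: CellTiter-Glo luminescence, read after 30 min at room temperature, in ARE-bla HepG2 wells. Compound exposure lasted 16 h at 37C/5% CO2, following a 5 h pre-incubation of the cells after plating.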

[18] = qHTS assay for small molecule activators of the heat shock response signaling pathway (AID 743210; active = well fitted activation curve with a large enough effect in the signal ratio in the repeat runs, with a control signal flat, not every such curve was filed as active; the % refers to the signal ratio;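 note: HeLa cells with beta-lactamase reporter driven by heat shock elements; series mostly up to about 63 µM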)
Outline: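 Fluorescence from a cleaved B/G FRET substrate (2.5 h, room temp) reports HSE-driven beta-lactamase in HeLa cells treated 5 h at 37 C with DMSO-dissolved compounds.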

[19] = qHTS assay for small molecule activators of the heat shock response signaling pathway - cell viability counter screen (AID 743209); note: nearly all actives have a fitted effect of over 50% in size
Outline: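 Cytotoxicity counter screen run in the same wells as the heat-shock bla reporter assay: HeLa HSE-bla cells, 5 h compound exposure at 37 C, viability read by CellTiter-Glo luminescence.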

[20] = qHTS assay for small molecule agonists of the antioxidant response element (ARE) signaling pathway (AID 743202; active = well fitted activation curve with a large enough effect in the signal ratio in the repeat runs, not every such curve was filed as active; the % refers to the signal ratio)
Outline: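 Beta-lactamase reporter activity, read as fluorescence intensity, reflects ARE/Nrf2 pathway induction in HepG2 cells after 16 h compound exposure at 37 C; substrate loading was 2 h at room temperature.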

Measured: Potency

Aryl hydrocarbon receptor (Homo sapiens), sequence (P35869 whole entry, looked up): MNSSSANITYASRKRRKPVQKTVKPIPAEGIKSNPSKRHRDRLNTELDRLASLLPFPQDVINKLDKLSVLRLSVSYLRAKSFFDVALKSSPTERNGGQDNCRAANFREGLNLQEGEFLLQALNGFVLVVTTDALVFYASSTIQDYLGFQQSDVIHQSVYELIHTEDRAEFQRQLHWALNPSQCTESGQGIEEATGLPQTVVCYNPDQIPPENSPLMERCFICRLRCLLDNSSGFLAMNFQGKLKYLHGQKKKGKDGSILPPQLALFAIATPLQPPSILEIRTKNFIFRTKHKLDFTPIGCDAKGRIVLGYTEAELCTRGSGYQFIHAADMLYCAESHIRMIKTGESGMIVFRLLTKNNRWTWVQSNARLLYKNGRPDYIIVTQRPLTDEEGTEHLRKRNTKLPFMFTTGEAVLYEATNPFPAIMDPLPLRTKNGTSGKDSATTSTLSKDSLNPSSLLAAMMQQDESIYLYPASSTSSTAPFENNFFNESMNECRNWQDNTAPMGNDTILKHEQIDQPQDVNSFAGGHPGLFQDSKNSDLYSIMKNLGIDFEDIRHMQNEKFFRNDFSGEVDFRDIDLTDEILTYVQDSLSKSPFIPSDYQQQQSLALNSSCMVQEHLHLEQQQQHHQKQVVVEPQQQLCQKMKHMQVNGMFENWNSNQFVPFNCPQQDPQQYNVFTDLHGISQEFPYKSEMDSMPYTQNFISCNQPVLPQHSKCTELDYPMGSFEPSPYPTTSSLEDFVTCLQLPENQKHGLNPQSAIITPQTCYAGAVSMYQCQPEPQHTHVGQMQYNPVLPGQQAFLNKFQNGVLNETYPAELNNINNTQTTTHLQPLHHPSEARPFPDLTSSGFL
Estrogen receptor (Homo sapiens), sequence (P03372 whole entry, looked up): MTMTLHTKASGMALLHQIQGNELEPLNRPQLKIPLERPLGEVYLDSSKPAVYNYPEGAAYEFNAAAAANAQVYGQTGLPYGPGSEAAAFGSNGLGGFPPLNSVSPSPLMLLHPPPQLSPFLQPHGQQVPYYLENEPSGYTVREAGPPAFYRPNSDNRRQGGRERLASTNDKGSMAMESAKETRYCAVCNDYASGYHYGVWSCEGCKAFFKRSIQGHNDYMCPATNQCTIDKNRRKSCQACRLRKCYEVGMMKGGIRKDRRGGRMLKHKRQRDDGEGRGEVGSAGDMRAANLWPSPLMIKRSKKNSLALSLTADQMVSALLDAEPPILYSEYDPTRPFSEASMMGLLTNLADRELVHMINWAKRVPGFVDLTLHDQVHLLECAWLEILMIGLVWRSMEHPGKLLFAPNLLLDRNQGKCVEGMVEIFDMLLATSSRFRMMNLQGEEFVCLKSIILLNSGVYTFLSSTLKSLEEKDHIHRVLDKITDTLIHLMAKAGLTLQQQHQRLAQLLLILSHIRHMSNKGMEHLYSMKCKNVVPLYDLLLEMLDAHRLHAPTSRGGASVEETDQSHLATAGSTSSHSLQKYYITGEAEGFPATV
Aromatase (Homo sapiens), sequence (P11511 whole entry, looked up): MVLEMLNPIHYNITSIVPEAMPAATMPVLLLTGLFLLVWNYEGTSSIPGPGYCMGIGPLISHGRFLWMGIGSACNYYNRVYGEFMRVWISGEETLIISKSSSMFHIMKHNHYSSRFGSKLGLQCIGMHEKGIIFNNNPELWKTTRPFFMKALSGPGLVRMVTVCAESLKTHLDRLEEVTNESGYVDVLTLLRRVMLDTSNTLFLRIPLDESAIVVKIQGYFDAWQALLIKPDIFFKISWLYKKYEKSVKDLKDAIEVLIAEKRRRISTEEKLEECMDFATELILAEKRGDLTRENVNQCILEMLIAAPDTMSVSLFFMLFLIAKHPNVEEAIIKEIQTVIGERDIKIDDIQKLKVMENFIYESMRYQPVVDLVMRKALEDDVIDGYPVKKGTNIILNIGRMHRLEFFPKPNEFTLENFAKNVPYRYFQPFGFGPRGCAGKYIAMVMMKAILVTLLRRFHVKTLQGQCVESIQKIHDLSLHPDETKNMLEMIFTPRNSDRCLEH
Peroxisome proliferator-activated receptor gamma (Homo sapiens), sequence (P37231 whole entry, looked up): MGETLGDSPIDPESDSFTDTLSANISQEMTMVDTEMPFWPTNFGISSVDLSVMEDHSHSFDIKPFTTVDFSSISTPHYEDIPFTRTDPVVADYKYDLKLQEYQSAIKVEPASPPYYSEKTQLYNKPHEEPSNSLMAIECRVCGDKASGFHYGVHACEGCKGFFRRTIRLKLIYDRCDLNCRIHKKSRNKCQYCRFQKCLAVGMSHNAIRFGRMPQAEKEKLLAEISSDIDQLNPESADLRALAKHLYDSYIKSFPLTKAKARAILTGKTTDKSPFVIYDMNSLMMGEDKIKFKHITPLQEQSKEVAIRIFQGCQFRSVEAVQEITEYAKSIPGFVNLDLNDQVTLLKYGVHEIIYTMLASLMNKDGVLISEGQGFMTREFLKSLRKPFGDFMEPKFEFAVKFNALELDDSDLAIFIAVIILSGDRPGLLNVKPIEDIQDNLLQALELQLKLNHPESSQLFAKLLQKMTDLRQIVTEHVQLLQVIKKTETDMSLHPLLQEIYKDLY

O=C1OC(=O)c2cc([N+](=O)[O-])ccc21
inactive: [1] | [2] | [3] | [4] | [5] | [6] | [7] | [8] | [9] | [10] | [11] | [12] | [13] | [14] | [15] | [16] | [17] | [18]

O=[N+]([O-])c1ccc(Oc2ccc([N+](=O)[O-])cc2)cc1
inactive: [1] | [2] | [3] | [4] | [5] | [6] | [7] | [8] | [9] | [10] | [11] | [12] | [13] | [14] | [16] | [17] | [19] | [18]

CCCCCCCCN(C)CCCCCCCC
inactive: [1] | [2] | [3] | [4] | [5] | [6] | [7] | [8] | [9] | [10] | [11] | [12] | [13] | [14] | [15] | [16] | [20] | [17] | [19] | [18]

CCN(CC)C(=O)c1ccc(O)c(OC)c1
inactive: [1] | [2] | [3] | [4] | [5] | [6] | [7] | [8] | [9] | [10] | [11] | [12] | [13] | [14] | [15] | [16] | [20] | [17] | [19] | [18]

Cc1ncc(CSSCc2cnc(C)c(O)c2CO)c(CO)c1O
inactive: [1] | [2] | [3] | [4] | [5] | [6] | [7] | [8] | [9] | [10] | [11] | [12] | [13] | [14] | [15] | [16] | [20] | [17]

NC(=O)c1c(Cl)cccc1Cl
inactive: [1] | [2] | [3] | [4] | [5] | [6] | [7] | [8] | [9] | [10] | [11] | [12] | [13] | [14] | [15] | [16] | [20] | [17] | [19] | [18]

CCCCc1ccc(N)cc1
inactive: [1] | [2] | [3] | [4] | [5] | [6] | [9] | [10] | [11] | [12] | [13] | [14] | [15] | [20] | [17] | [19] | [18]

CCC(C(=O)NC(N)=O)c1ccccc1 (configuration not stated)
inactive: [1] | [2] | [3] | [4] | [5] | [6] | [7] | [8] | [9] | [10] | [11] | [12] | [14] | [15] | [16] | [19] | [18]

CC(C)(C)CC(C)(C)N
inactive: [1] | [2] | [3] | [4] | [5] | [6] | [7] | [8] | [9] | [10] | [11] | [12] | [15] | [16] | [20] | [17] | [19] | [18]

NCCN1CCNC1=O
inactive: [1] | [2] | [3] | [5] | [6] | [7] | [8] | [9] | [10] | [11] | [12] | [13] | [14] | [15] | [16] | [20] | [17] | [19] | [18]

c1ccc(CCCc2ccccn2)cc1
inactive: [1] | [2] | [3] | [4] | [5] | [6] | [9] | [10] | [11] | [13] | [14] | [15] | [16] | [17] | [19] | [18]

COc1cccc(Br)c1
inactive: [1] | [2] | [3] | [4] | [5] | [6] | [7] | [8] | [9] | [10] | [11] | [12] | [16] | [17] | [19] | [18]

C=C[Si](OC)(OC)OC
inactive: [1] | [2] | [3] | [5] | [6] | [7] | [8] | [9] | [10] | [11] | [12] | [13] | [14] | [15] | [16] | [20] | [17] | [19]

C=C(C)C(=O)OCCCCCCCCCCCCCCCCCC
inactive: [1] | [2] | [3] | [4] | [6] | [8] | [9] | [10] | [11] | [12] | [13] | [14] | [15] | [16] | [20] | [17] | [19] | [18]

COc1nc(C)nc(N)n1
inactive: [1] | [2] | [3] | [4] | [5] | [6] | [8] | [9] | [10] | [11] | [12] | [14] | [15] | [16] | [20] | [17] | [19] | [18]

Nc1ccc2cc(S(=O)(=O)O)ccc2c1
inactive: [1] | [2] | [3] | [4] | [5] | [6] | [7] | [8] | [9] | [10] | [11] | [12] | [16] | [17] | [19] | [18]
